Source: PubChem (National Center for Advancing Translational Sciences (NCATS))
The list is not random: actives were taken first. Their share in the collection is about 5.9%.
TrxR1 inh = qHTS Assay for Inhibitors of Mammalian Selenoprotein Thioredoxin Reductase 1 (TrxR1): qHTS | recombinant rTrxR1, NADPH fluorescence consumption, selenite substrate | 390,000 compounds, 1% hits | Potency, µM (doses to about 114 µM), inactives show top-dose activity change, negative = inhibition, hits mostly inhibitors; also: potency is read from the fitted curve at half-maximal effect; nearly all actives have a fitted effect of over 65% in size
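Rat TrxR1 (90 nM in the dispensed reagent) was pre-reduced with 400 uM NADPH for 5 min at room temperature, then incubated with compound for 15 min. After 400 uM selenite was added, NADPH fluorescence (Ex 340/Em 450 nm) was followed for 8 min.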
Coupling enz = qHTS Assay for Inhibitors of Fructose-1,6-bisphosphate Aldolase from Giardia Lamblia: Coupling assay counterscreen; activity change, negative = inhibition, % at 58.2 µM, hits read low; coupling enzyme system counterscreen, AmpLite Red fluorescence; 290,000 compounds, 0.67% hits; in the data active = activity change below about -30%
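Fluorescence at 525 nm excitation and 598 nm emission measured inhibition of the coupled detection system without aldolase. Compounds (at 57.5 uM final) were preincubated 10 min at room temperature with coupling enzyme reagent before a 20 min substrate/AmpLite Red step.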
VP16 counter = VP16 counterscreen qHTS for inhibitors of ROR gamma transcriptional activity | 310,000 compounds, 3.5% hits | Potency, µM (titrated, usually from 53.6 µM), without a hit: at the highest dose activity, negative = inhibition, hits mostly inhibitors | Drosophila S2 Gal4-VP16 UAS-luciferase, luminescence, 20 h;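 also: Gal4-VP16 expression switched on by copper sulfate through the metallothionein promoter; potency is read from the fitted curve at half-maximal effect; nearly all actives have a fitted effect of over 50% in size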
TrxR1 substrate = qHTS Assay for Substrates of Mammalian Selenoprotein Thioredoxin Reductase 1 (TrxR1): qHTS. purified TrxR1 substrate turnover, NADPH consumption readout. AID 588456, 2011. Potency, µM (top dose mostly 114 µM), for inactives: at the highest dose activity change, negative = substrate turnover. 390,000 compounds, 0.01% hits. Thioredoxin reductase 1, cytoplasmic (Rattus norvegicus), O89049; also: potency is read from the fitted curve at half-maximal effect; nearly all actives have a fitted effect of over 50% in size
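Rat TrxR1, dispensed at 90 nM, was prereduced with 400 uM NADPH (final) for 5 min at ~22 deg C, then incubated with compound 15 min before 400 uM selenite. A first-read NADPH fluorescence drop versus no-compound background flagged substrates.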
RORg inh = qHTS for inhibitors of ROR gamma transcriptional activity. Nuclear receptor ROR-gamma (Mus musculus), P51450. Drosophila S2 Gal4-RORgamma UAS-luciferase reporter, 20 h. Potency, µM (titrated, usually from 53.6 µM), for inactives: at the top dose activity change, negative = inhibition, hits mostly inhibitors. 310,000 compounds, 5.4% hits. AID 2551, 2010; also: potency is read from the fitted curve at half-maximal effect; nearly all actives have a fitted effect of over 60% in size
Target sequence (P51450 whole entry, looked up, the tested form may be a part): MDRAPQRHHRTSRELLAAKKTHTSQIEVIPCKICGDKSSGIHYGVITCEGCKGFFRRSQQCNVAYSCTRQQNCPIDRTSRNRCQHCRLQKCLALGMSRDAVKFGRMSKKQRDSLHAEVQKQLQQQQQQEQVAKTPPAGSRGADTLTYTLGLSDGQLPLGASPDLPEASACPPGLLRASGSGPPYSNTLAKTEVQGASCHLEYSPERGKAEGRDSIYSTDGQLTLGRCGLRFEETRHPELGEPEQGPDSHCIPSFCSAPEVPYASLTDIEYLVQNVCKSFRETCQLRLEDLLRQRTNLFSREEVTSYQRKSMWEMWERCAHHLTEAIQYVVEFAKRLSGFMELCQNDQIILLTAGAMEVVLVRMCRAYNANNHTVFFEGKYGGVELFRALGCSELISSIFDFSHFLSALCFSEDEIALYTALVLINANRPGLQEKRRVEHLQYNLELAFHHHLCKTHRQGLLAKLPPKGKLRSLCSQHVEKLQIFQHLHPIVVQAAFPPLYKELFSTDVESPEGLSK
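Drosophila Schneider cells stably carrying a metallothionein-driven Gal4 DBD–ROR gamma fusion and a UAS-Photinus luciferase reporter were exposed to compound for 1 hr, then induced with copper sulfate (700 uM final) for 20 hr at ambient temperature before luminescence reading.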
GALK inh = qHTS Assay for Inhibitors of Human Galactokinase (GALK); P51570; Purified GALK, Kinase-Glo residual ATP luminescence; Potency, µM (highest dose often 57.5 µM), for the others: top-dose activity change, negative = inhibition, most hits filed as inhibitors; 270,000 compounds, 0.007% hits; also: potency is read from the fitted curve at half-maximal effect
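The enzyme phosphorylates galactose (100 uM) using ATP (35 uM); inhibition is detected as higher residual ATP, quantified by bioluminescence after 1 h reaction at room temperature, pH 8.0.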
* marks the source's active call; other numbers are inactive results; ? = inconclusive; . = no result shown; ! = not confirmed by another sample; [ ] = remark or other dose. Unless noted, calls follow the shape of the dose curve; as a rule, active = well fitted curve in the direction sought with a large enough effect; inconclusive = small, poorly fitted or top-dose-only effect, or another doubt; inactive = no such curve, though single readings can be large; an effect the other way counts as inactive or inconclusive. % is scaled to controls: 0 for no effect and ±100 for the full control effect.

SMILES	TrxR1 inh	Coupling enz	VP16 counter	TrxR1 substrate	RORg inh	GALK inh
O=C(CNC(=S)NC(=O)c1cccs1)c1ccccc1	6%[57.1 µM]	-3	?	1%[57.1 µM]	8.9µM*	2%
N#Cc1ccc2ccn(CC(=O)N3CCCc4ccccc43)c2c1	29%[57.1 µM]	-39*	-5%	14%	?	0%
COc1ccccc1/C=C/C=N/n1c(COc2ccccc2)n[nH]c1=S	-25%	.	-23%	-4%	3.5µM*	-5%
Nc1nc(-c2ccc3c(c2)OCCO3)cs1	10%[57.1 µM]	-1	7%	-3%	25%	5%
Cc1cc2c(NC(=O)Nc3ccc(F)cc3)cccc2nn1	12%	-31*	7%	-2%	5%	2%
N#CC1=C(N)SC(N)=C(C#N)C1c1cccc(Oc2ccccc2)c1	-44%[57.1 µM]	-16	?	-4%[57.1 µM]	?	-4%
CCn1c(COc2ccccc2C)nnc1SCC(=O)CC(=O)Nc1ccccc1OC	-6%	1	13µM*	-2%	10µM*	-1%
COc1ccccc1C(=O)Nc1nc2ccccc2s1	7%	-6	1µM*	27%	0.63µM*	3%
Cc1ccc(-c2nc3cnccn3c2Nc2ccc(C(C)C)cc2)o1	13µM*	.	.	5%	.	.
Cc1[nH]c2ccccc2c1C(=O)C(=O)N1CCN(c2ccccc2F)CC1	10%	.	5%	-13%	-9%	-2%
C=CCn1c(-c2cc(OC)cc(OC)c2)n[nH]c1=S	-17%	3	?	8%	?	2%
Cc1[nH]c(C)c(C(=O)/C=C/c2ccc([N+](=O)[O-])cc2)c1C	?	-1	?	0%	1.1µM*	0%
COc1ccc(NC(=S)/N=C(\N)Nc2nc(C)c3ccccc3n2)cc1	18%[11.4 µM]	-1	4.5µM*	9%[11.4 µM]	1µM*	-2%
Cc1ccccc1C(=O)Nc1ccc(C(=O)N/N=C/c2ccncc2)cc1	16%[57.1 µM]	1	7%	-3%	-3%	-3%
CCOC(=O)N1CCN(/[N+]([O-])=N/Oc2ccc([N+](=O)[O-])cc2[N+](=O)[O-])CC1	6.7µM*	4	7.1µM*!	3%[57.1 µM]	8.9µM*	.
CNC(=S)NCCC(c1ccccc1)c1ccccc1	11%[57.1 µM]	4	?	-24%[57.1 µM]	7.1µM*	-1%
CCc1noc(C)c1C(=O)Nc1cc(Cl)ccc1-n1cncn1	12%	.	.	10%[57.1 µM]	.	.
COc1ccc(C(=O)CCN2CCCC(C)C2)cc1 (configuration not stated)	?	-1	?	13%[57.1 µM]	?	1%
CCc1ccnc(NC(=O)NS(=O)(=O)c2ccc(C)cc2)c1	12%[57.1 µM]	1	-8%	6%[57.1 µM]	1%	.
O=C(/C=C/c1ccc(Cl)cc1)NC(=S)Nc1ccc(NC(=O)c2ccco2)cc1	8%[57.1 µM]	-4	7.1µM*	8%[57.1 µM]	4.5µM*	2%
Cc1ccccc1Nc1c(-c2ccccn2)nc2ccccn12	-7%	-13	-3%	-7%	31%	0%
COC(CC(=O)NNC(=S)Nc1ccc(Cl)cc1)OC	-18%	1	?	-2%	?	5%
COC(=O)C1CN(S(=O)(=O)c2ccc(NC(C)=O)cc2)CCS1 (configuration not stated)	-15%	1	-3%	-7%	4%	9%
C[C@@H](c1ccccc1)N1C(=O)[C@@H]2[C@H]3C(=CC[C@H]2C1=O)C(=O)[C@H]1O[C@H]1[C@H]3O	.	-3	?	.	3.5µM*	.
CCOC(=O)/C(=N/Nc1ccccc1)Sc1nnnn1-c1ccc(C)cc1	-17%	2	-7%	-5%	?	-1%
SMILES	TrxR1 inh	Coupling enz	VP16 counter	TrxR1 substrate	RORg inh	GALK inh
COc1ccccc1CN1CC(C(=O)NCc2cccc(C)n2)CCC1=O (configuration not stated)	4%	.	-10%	-5%	2%	-8%
O=C(CSC(=S)N1CCOCC1)Nc1nc(-c2ccccc2)c(-c2ccccc2)o1	3%	0	?	-4%	11µM*	-4%
CCOC(=O)N1CCN(Cc2nc3cc(NC(=O)C(C)C)ccc3n2CC)CC1	1%[57.1 µM]	4	-6%	-9%	-5%	.
CCN(CC)CCN(C(=O)CCS(=O)(=O)c1ccccc1)c1nc2c(C)cc(C)cc2s1	?	0	?	-3%	?	6%
CC(=O)/C=C1/C(=O)Nc2ccccc21	?	1	7.1µM*	2%	3.5µM*	0%
COc1ccc(C2=NCCc3cc(OC)c(OC)cc32)cc1	-6%	0	?	-6%	-27%	.
CN(C)/C=N/c1nc2ncc(-c3ccc(Cl)cc3)c(/N=C/N(C)C)n2n1	13%[57.1 µM]	0	3%	1%[57.1 µM]	26%	2%
Cc1cc(NC(=O)c2c(-c3c(F)cccc3Cl)noc2C)no1	31%	1	0%	3%	-6%	4%
O=C(N/N=C/c1ccc(N2CCOCC2)s1)c1ccccc1Cl	1%	-3	?	-7%	7.9µM*	2%
CCc1ccc(-c2nc(CSCC(=O)N3CCN(c4ncccn4)CC3)c(C)o2)cc1	-12%	0	16µM*	11%	16µM*	0%
Cc1cccc(C(=O)O/N=C/c2c(N3CCOCC3)n(C)c3ccccc23)c1	.	-1	3.5µM*	.	1.6µM*	-1%
CCCCN(C)CCn1c(=S)[nH]c2ncccc2c1=O	-10%	1	-1%	-6%	-32%	0%
Cc1occc1C(=O)NCc1ccccc1F	10µM*	2	-4%	9%	2%	-1%
C=CCN1c2ccccc2[C@]23C[C@@H](C(=O)OC)N(C(=O)NC4CCCC4)C2=NC(C(=O)OC)=C(C(=O)OC)[C@H]13	16%	.	.	0%	.	.
CC(C)(C)C(=O)Nc1sc2c(c1-c1nc3ccccc3[nH]1)CCCC2	-15%[11.4 µM]	1	?	36%[11.4 µM]	0.79µM*	0%
